Our source for the outcome and AC50 values is PubChem BioAssay (EPA / NIEHS).

Activity calls are given as the source filed them. Rule for the calls: active = hit-call score of the fitted dose curve at least 0.9, where 1 is the maximum; inactive = score below 0.9.

In this assay the target is Transcription factor Sp1 (Homo sapiens) (UniProt P08047). In words: ATG_Sp1_CIS: Attagene CIS-FACTORIAL HepG2 Assay for human Specificity Protein 1 (Sp1) (AID 2282961). The conditions noted are these: HepG2 Sp1 cis-reporter transcription, actives raise or lower the signal. The procedure: ATG_CIS is a cell-based, multiplexed-readout assay that uses HepG2, a human liver cell line, with measurements taken at 24 hours after chemical dosing in a 24-well plate.ATG_Sp1_CIS is one of 52 assay component(s) measured or calculated from the ATG_CIS assay. It is designed to make measurements of mRNA induction, a form of inducible reporter, as detected with fluorescence intensity signals by Reverse transcription polymerase chain reaction (RT-PCR) and Capillary electrophoresis technology.Data from the assay component ATG_Sp1_CIS was analyzed into 1 assay endpoint. This assay endpoint, ATG_Sp1_CIS, was analyzed with bidirectional fitting relative to DMSO as the negative control and baseline of activity. Using a type of inducible reporter, measures of mRNA for gain or loss-of-signal activity can be used to understand the reporter gene at the transcription factor-level as they relate to the gene SP1. Furthermore, this assay endpoint can be referred to as a primary readout, because this assay has produced multiple assay endpoints where this one serves a reporter gene function. To generalize the intended target to other relatable targets, this assay endpoint is annotated to the dna binding intended target family, where the subfamily is zinc finger.
Transcription factor Sp1 (Homo sapiens), sequence (P08047 whole entry, looked up): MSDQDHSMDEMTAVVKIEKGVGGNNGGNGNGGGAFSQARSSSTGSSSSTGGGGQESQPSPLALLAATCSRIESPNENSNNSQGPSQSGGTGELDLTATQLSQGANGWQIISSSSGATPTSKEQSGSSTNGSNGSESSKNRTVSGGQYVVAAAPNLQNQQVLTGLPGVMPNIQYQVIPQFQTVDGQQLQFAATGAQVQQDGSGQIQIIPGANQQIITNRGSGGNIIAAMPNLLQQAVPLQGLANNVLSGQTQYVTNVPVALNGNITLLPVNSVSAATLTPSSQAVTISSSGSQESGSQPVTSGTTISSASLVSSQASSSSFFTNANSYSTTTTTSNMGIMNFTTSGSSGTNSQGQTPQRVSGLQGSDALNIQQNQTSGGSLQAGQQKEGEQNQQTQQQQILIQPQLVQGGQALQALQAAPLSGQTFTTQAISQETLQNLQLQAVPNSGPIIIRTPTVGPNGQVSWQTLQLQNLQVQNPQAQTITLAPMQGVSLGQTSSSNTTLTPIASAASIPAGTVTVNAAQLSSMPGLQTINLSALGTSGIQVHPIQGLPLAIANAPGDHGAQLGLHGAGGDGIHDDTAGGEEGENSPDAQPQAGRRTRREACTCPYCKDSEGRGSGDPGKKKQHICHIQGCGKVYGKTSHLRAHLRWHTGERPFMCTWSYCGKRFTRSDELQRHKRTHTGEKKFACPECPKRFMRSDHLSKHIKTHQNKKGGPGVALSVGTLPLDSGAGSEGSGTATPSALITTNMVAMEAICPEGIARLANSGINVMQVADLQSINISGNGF
Human liver HepG2 cells are transiently transfected with multiple reporter transcription units (MRTUs) in 6-well plates using FuGene 6 reagent (Roche; 3 ml FuGene/1 mg DNA). The MRTU constructs are regulated by a cis-regulating element (promoter). […] A major difference between the CIS and TRANS system is that in CIS activities of endogenous TFs are measured, whereas the TRANS assay evaluates changes in activities of exogenous, chimeric NR-Gal4 proteins. […] At the end of 24 hour incubation, total RNA was isolated using TriZol reagent (Invitrogen). The isolated RNA is then reverse-transcribed using oligo(dT) primer and Mo-MLV reverse transcriptase (Invitrogen) with DNAse I (Ambion) treatment for 30 min. The one-tenth of the produced cDNA was amplified by PCR using Taq DNA polymerase (Invitrogen) and two reporter sequence-specific primers. The PCR products were fluorescently labeled by primer extension with 6-arboxyfluorescein (6-FAM) 5'-labeled reporter sequence-specific primer (2 min at 95 C, 20 s at 68 C and 10 min at 72 C) and these products were digested with 5U of HpaI (New England Biolabs) for 2h at 37 C. The fragments were purified using Qiaquick PCR columns (Qiagen), analyzed on an ABI 3130xL genetic analyzer (Applied Biosystems) with peak positions identified by using a set of X-rhodamine (ROX)-labeled MapMarker1000 molecular weight standards (BioVentures). The raw capillary electrophoresis data was processed using Attagraph software (Attagene).
For the compound `CC(C)[C@H](C(=O)O[C@H](C#N)c1cccc(Oc2ccccc2)c1)c1ccc(Cl)cc1`, the call was inactive. On to `C#CC(C)(C)NC(=O)c1cc(Cl)cc(Cl)c1`, for which the compound was called inactive. Same read-out and setting: in the case of `CCOP(=O)(NC(C)C)Oc1ccc(SC)c(C)c1` (stereo not given) it was “inactive”; in that of `CCOP(=S)(OCC)Oc1ccc2c(C)c(Cl)c(=O)oc2c1`, “inactive”; in that of `Cc1nn(-c2cc(NS(C)(=O)=O)c(Cl)cc2Cl)c(=O)n1C(F)F`, “inactive”. With `CCOP(=O)(OCC)Oc1cc(C)nc(C(C)C)n1`, the compound was called inactive. Still for that read-out and setting: the result for `CC(Oc1cccc(Cl)c1)C(=O)O` (stereo not given) reads “inactive”. For the compound `CNC(=O)Oc1cccc2c1OC(C)(C)O2`, the AC50 (commonly the concentration at which the activity in the assay is half-maximal) is 50 µM (active). As for `O=[N+]([O-])c1cc(C(F)(F)F)c(Cl)c([N+](=O)[O-])c1Nc1ncc(C(F)(F)F)cc1Cl`, the compound was called inactive. Same read-out and setting: the result for `CCOP(=O)(SC(C)CC)N1CCSC1=O` (stereo not given) reads “inactive”; that for `CCCOc1nn(C(=O)NS(=O)(=O)c2ccccc2C(=O)OC)c(=O)n1C`, “inactive”; that for `CC1(C(=O)Nc2ccc(O)c(Cl)c2Cl)CCCCC1`, “inactive”. As to `CON=C(C(=O)OC)c1ccccc1CON=C(C)c1cccc(C(F)(F)F)c1`, the call was inactive. With `C[Si](Cn1cncn1)(c1ccc(F)cc1)c1ccc(F)cc1`, the compound was classed as inactive.

As to `CC(=NC#N)N(C)Cc1ccc(Cl)nc1`, the outcome was inactive.

In the case of `CNC(=O)ON=C(C)SC`, the outcome was inactive. On to `CNC(=O)ON=C(SC)C(=O)N(C)C`, for which the compound was called inactive. Still for that read-out and setting: the result for `CC1=NNC(=O)N(/N=C/c2cccnc2)C1` reads “inactive”; that for `CCC(CC)Nc1c([N+](=O)[O-])cc(C)c(C)c1[N+](=O)[O-]`, “inactive”; that for `CCOP(=S)(OCC)Oc1cc(C)nc(C(C)C)n1`, “inactive”.

Take `CC(C1CC1)C(O)(Cn1cncn1)c1ccc(Cl)cc1` (stereo not given): the call was inactive.

With `CCCSP(=O)(OCC)SCCC`, the result was inactive.

`COP(=O)(OC)SCn1c(=O)oc2cc(Cl)cnc21`: the outcome was inactive.

As for `CN(C)NC(=O)CCC(=O)O`, the compound was called inactive.

For `CCOC(=O)CC(SP(=O)(OC)OC)C(=O)OCC` (stereo not given), the result was inactive. As for `CCc1cccc(CC)c1N(COC)C(=O)CCl`, the AC50 was 7.75 µM (active). As to `Nc1nc(N)nc(NC2CC2)n1`, the compound was called inactive. On the same count and under the same terms, the result for `CCCSP(=O)(OCC)Oc1ccc(Br)cc1Cl` (stereo not given) reads “inactive”. Still for that read-out and setting: the result for `CCc1cccc(C)c1N(C(=O)CCl)C(C)COC` (stereo not given) reads “inactive”; that for `COc1cccc(C(=O)NN(C(=O)c2cc(C)cc(C)c2)C(C)(C)C)c1C`, “inactive”. Take `C#CCC1=C(C)C(OC(=O)C2C(C=C(C)C)C2(C)C)CC1=O` (stereo not given): the AC50 was 50 µM (active). In the case of `CCOP(=S)(Oc1cnc(C(C)(C)C)nc1)OC(C)C` (stereo not given), the AC50 was 28.1 µM (active).

Turning to `CCC(=NOC/C=C/Cl)C1=C(O)CC(C2CCOCC2)CC1=O` (stereo not given), the outcome was inactive. `CC(C)N(C(=O)SCC(Cl)=C(Cl)Cl)C(C)C`: the compound was called inactive. As for `CNc1cnn(-c2cccc(C(F)(F)F)c2)c(=O)c1Cl`, the call was inactive.

For `N#CSCSC#N`, the outcome was inactive. As for `CC(COc1ccc(Oc2ccccc2)cc1)Oc1ccccn1` (stereo not given), the result was inactive.

Consider `CCCCN(CC)c1c([N+](=O)[O-])cc(C(F)(F)F)cc1[N+](=O)[O-]`, for which the compound was classed as inactive. For the compound `CCCCSP(=O)(SCCCC)SCCCC`, the AC50 is 50 µM (active).

Consider `CC(C)=CC1C(C(=O)OCN2C(=O)C3=C(CCCC3)C2=O)C1(C)C` (stereo not given), for which the result was inactive.
